{
  "source": "PubChem BioAssay AID1259336",
  "about": "(Sattelle Laboratory, UCL Respiratory, Division of Medicine, …, 2017)",
  "note": "The source made the active and inactive calls. Rule as the data show it: active = log2 fold change growth below about -1.8; inactive = the rest.",
  "data": [
    {"experiment": "C. elegans growth inhibition, whole organism, log2 fold change (AID 1259336);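 also: growth scored by imaging after five days at 20 °C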", "settings": "anthelmintic screen, stronger effect = lower value", "values": [
      {"smiles": "CNc1cc(C)nc([C@@H]2CN(C(=O)c3n[nH]c4ccccc34)CCO2)c1", "log2 fold change growth": "0.0798 (inactive)"},
      {"smiles": "COc1ccc(N(CCc2cccc(C)n2)C(=O)C2CCCCC2)cc1", "log2 fold change growth": "-0.0192 (inactive)"},
      {"smiles": "COC(=O)Nc1nc2ccc(C(=O)c3ccccc3)cc2[nH]1", "log2 fold change growth": "-6.04 (active)"},
      {"smiles": "O=C(c1ccc(NCCO)cc1)C1C[C@H]1c1ccc(Cl)cc1", "note": "(stereo partly drawn)", "log2 fold change growth": "-0.319 (inactive)"},
      {"smiles": "NCCC[C@@](N)(C(=O)O)C(F)F", "log2 fold change growth": "0.109 (inactive)"},
      {"smiles": "CC(C)[C@H](NC(=O)Cc1cccc2ccccc12)C(=O)Nc1cccc(C#N)c1", "log2 fold change growth": "0.334 (inactive)"},
      {"smiles": "CC[C@H](Sc1nc2ccccc2o1)C(=O)Nc1nnc(C)s1", "log2 fold change growth": "0.272 (inactive)"},
      {"smiles": "CCCc1ccc(S(=O)(=O)Nc2ccc(CN3CCN(CC4CC4)CC3)cc2)cc1", "log2 fold change growth": "0.319 (inactive)"},
      {"smiles": "O=S(=O)(c1ccc(Cl)cc1)N1CCN(C(=S)NCc2ccco2)CC1", "log2 fold change growth": "-0.203 (inactive)"},
      {"smiles": "Cc1nc(-c2ccccn2)nc(N(C)CCc2ccccc2)c1Cl", "log2 fold change growth": "-0.0752 (inactive)"},
      {"smiles": "CNC(=O)CNc1nc(-c2ccccn2)nc2scc(-c3ccccc3)c12", "log2 fold change growth": "0.152 (inactive)"},
      {"smiles": "O=C(Nc1c(O)cccc1-c1nc2c(C(=O)O)cccc2o1)c1cc(-c2ccccc2)on1", "log2 fold change growth": "-0.772 (inactive)"},
      {"smiles": "CS(=O)(=O)N1CCC(CCn2nc(Cc3cccc4ccccc34)c3c(N)ncnc32)CC1", "log2 fold change growth": "-1.16 (inactive)"},
      {"smiles": "O=C(NCCc1c[nH]c2ccccc12)c1cc2ccccc2oc1=O", "log2 fold change growth": "0.481 (inactive)"},
      {"smiles": "O=C(COc1cccc(F)c1)Nc1nc(-c2ccccn2)cs1", "log2 fold change growth": "-0.223 (inactive)"},
      {"smiles": "O=C(c1ccc(F)cc1)N(CCNc1ccccc1)c1ccccc1", "log2 fold change growth": "0.348 (inactive)"},
      {"smiles": "CCc1nc2ccc(C(=O)NCc3ccc4c(c3)OCO4)cn2c1N(C)Cc1cccs1", "log2 fold change growth": "-0.917 (inactive)"},
      {"smiles": "Cc1cc(C)c2cc(C(=O)NC3CCCCCCC3)[nH]c2c1", "log2 fold change growth": "-0.0221 (inactive)"},
      {"smiles": "CC[C@H](C)NC(=O)c1ccc(NC(=O)C2(c3ccccc3)CCCC2)cc1", "log2 fold change growth": "0.546 (inactive)"},
      {"smiles": "NC(=O)c1cc(Br)ccc1OCCOc1ccccc1", "log2 fold change growth": "0.186 (inactive)"},
      {"smiles": "CCOC(=O)NC(=O)c1ccsc1NC(=O)c1nc2ccccc2s1", "log2 fold change growth": "-3.88 (inactive)"},
      {"smiles": "O=C(Cn1ccnc1[N+](=O)[O-])NCc1ccccc1", "log2 fold change growth": "0.415 (inactive)"},
      {"smiles": "O=C(N[C@H]1CCN(c2ccnc3ccccc23)C1)c1cccc(C(F)(F)F)c1", "log2 fold change growth": "0.541 (inactive)"},
      {"smiles": "COc1cc2ncnc(NC3CCN(Cc4ccccc4)CC3)c2cc1OC", "log2 fold change growth": "-0.116 (inactive)"},
      {"smiles": "CCOc1ccc(-c2nc(NC(=O)CS(=O)(=O)c3ccccc3)sc2C)cc1", "log2 fold change growth": "-1.31 (inactive)"},
      {"smiles": "CCCCOC(=O)Nc1cc2[nH]c(C3CCCCC3)nc2cc1N1CCCC1", "log2 fold change growth": "-0.373 (inactive)"},
      {"smiles": "CNc1snc(C)c1C(=O)NCCOc1ccc(OC)cc1", "log2 fold change growth": "-0.0598 (inactive)"},
      {"smiles": "OCc1ccc(-c2cncc(Nc3cccc(Cl)c3)c2)cc1", "log2 fold change growth": "-0.873 (inactive)"},
      {"smiles": "Clc1ccc(CN2CCN(C3=NCCN3)CC2)cc1Cl", "log2 fold change growth": "0.0846 (inactive)"},
      {"smiles": "Cc1ccc(-c2nc(CN(Cc3ccccn3)C(C)C)cs2)o1", "log2 fold change growth": "0.617 (inactive)"},
      {"smiles": "COc1cccc(NC(=O)c2c(NC(=O)c3cccnc3)sc3c2CCC3)c1", "log2 fold change growth": "-1.12 (inactive)"},
      {"smiles": "CO[C@@H](C(=O)N1Cc2[nH]nc(NC(=O)c3ccc(N4CCN(C)CC4)cc3)c2C1)c1ccccc1", "log2 fold change growth": "0.339 (inactive)"},
      {"smiles": "c1cc(C2=NCCN2)cc(-c2cc(-c3ccc(C4=NCCN4)cc3)no2)c1", "log2 fold change growth": "0.193 (inactive)"},
      {"smiles": "Clc1cccc(CO[C@H]2CCc3ccccc3[C@@H]2n2ccnn2)c1", "log2 fold change growth": "0.571 (inactive)"},
      {"smiles": "Cc1ccc2cc([C@@H]3NC(=O)c4ccccc4N3)c(Cl)nc2c1", "log2 fold change growth": "-0.0454 (inactive)"},
      {"smiles": "Cc1nc2ccccn2c1C(=O)NCc1ccc(Cl)cc1", "log2 fold change growth": "0.244 (inactive)"},
      {"smiles": "CS(=O)(=O)Cc1nc2ccccc2oc1=O", "log2 fold change growth": "-0.133 (inactive)"},
      {"smiles": "CN1CCC(NCc2cccc(-c3ccc(S(=O)(=O)NCc4ccccc4)cc3)c2)CC1", "log2 fold change growth": "0.364 (inactive)"}
    ]}
  ]
}
